# Bioassay records: PubChem BioAssay, several laboratories
# TWEAK Fn14 block: inhibitors of TWEAK-Fn14 signaling, primary screen, luciferase reporter cells, uHTS | inhibition, % at 10 µM | TWEAK-stimulated Fn14 reporter cells, luciferase luminescence, 8 h | AID 1159606, 2016 | 360,000 compounds, 2% hits; in the data active = inhibition above about 50%
# MITF act: activators of MITF-driven TRPM1 promoter reporter, primary screen, cell-based, SK-MEL-5, luciferase, single point; SK-MEL-5 TRPM1-promoter luciferase, 24 h; % of positive control, neutral wells = 0; activation, % at 12.5 µM; 300,000 compounds, 0.75% hits; AID 588334, 2011;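 active = mean activation of at least 80% with every replicate also reaching 80%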;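 note: 0% = neutral control wells and 100% = parthenolide positive control wells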
# LMP1 NFkB inh: EBV LMP1-driven NF-kappaB luciferase reporter inhibitors, primary screen, cell-based, luminescence, single point | LMP1-induced NF-kappaB luciferase reporter cells | inhibition, % at 12.5 µM | 350,000 compounds, 0.69% hits | AID 504558, 2011; in the data active = inhibition above about 41%;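 note: 0% = neutral control wells and 100% = reference inhibitor control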
# LGR2 inh: inhibitors of bursicon-induced LGR2 CRE-luciferase signal, primary screen, cell-based, HEK293, CRE-luciferase reporter, bursicon stimulation | 380,000 compounds, 0.35% hits | AID 720647, 2013 | inhibition, % at 9.99 µM | bursicon-stimulated, 4 h | Drosophila bursicon receptor LGR2 (rickets);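 active = drop in luminescence signal, shown as inhibition above about 50% in the replicate tests, limit read from the data, passing the limit was not always enough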;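 note: agonist challenge used bursicon conditioned medium at about half maximal strength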
# TRPM1 prom inh: inhibitors of MITF-dependent TRPM1 promoter reporter, primary screen, cell-based, SK-MEL-5, single point, luciferase; SK-MEL-5 TRPM1 promoter luciferase, 24 h; inhibition, % at 12.5 µM; 330,000 compounds, 0.83% hits; AID 488899, 2010;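 active = mean inhibition across replicates of 60% or more, whatever share of single replicates reaches that level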
# TROY NFkB inh: inhibitors of TROY-driven NF-kB signaling, primary screen, Q293 LMP1-TROYcd cells, NF-kB luciferase, uHTS | inhibition, % at 10 µM | 360,000 compounds, 0.98% hits | Q293 LMP1-TROYcd NF-kB luciferase reporter, 4 h;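 active = compounds whose plate-normalised and pattern-corrected inhibition of the luciferase reporter signal at the single screening dose is 50% or more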
# * marks the source's active call; other numbers are inactive results; / = no result given. Sampled rows, rich in hits. Any-hit rate of the full collection: about 3%.
SMILES,TWEAK Fn14 block,MITF act,LMP1 NFkB inh,LGR2 inh,TRPM1 prom inh,TROY NFkB inh
COc1ccc2oc(=O)c(-c3csc(Nc4ccc(O)cc4)n3)cc2c1,68.1*,9.4,-32.4,-36.0,-7.4,19.4
COc1ccc(-c2cc(C(=O)O)c(C)o2)cc1OC,97.9*,-38.3,7.1,/,40.7,59.5*
CCN(CC)S(=O)(=O)c1cccc2cc(C(=O)O)c(O)cc12,78.9*,4.2,3.7,/,-2.2,/
C[C@@H]1CN([C@@H](C)CO)C(=O)Cc2cc(NC(=O)CCN3CCOCC3)ccc2O[C@H]1CN(C)Cc1ccccc1,/,/,/,9.8,/,/
O=C(NC(=S)Nc1ccc(N2CCOCC2)cc1)c1ccc2c(c1)OCCO2,51.3*,-5.2,1.5,-17.8,4.4,59.6*
O=C(N/N=C/c1ccccc1)c1ccc(NC(=O)c2ccc(F)cc2)cc1,8.9,11.6,-6.9,-21.3,-12.8,0.8
C[C@H]1CCCCO[C@H](CN(C)S(C)(=O)=O)[C@@H](C)CN([C@@H](C)CO)C(=O)c2cc(NC(=O)c3ccccc3)ccc2O1,/,/,/,4.6,/,/
CN(C)C(=O)[C@H]1[C@H](CO)[C@H]2Cn3c(ccc(/C=C/c4ccccc4)c3=O)[C@H]2N1CC1CC1,/,/,/,-2.8,/,/
O=C(/C=C/c1cccc([N+](=O)[O-])c1)NC(=S)Nc1ccc(CN2CCOCC2)cc1,63.1*,-4.1,-18.4,33.7,0.0,19.5
O=C(Nc1ccccc1F)N[C@H]1CC[C@@H](CC(=O)N2CCCCC2)O[C@H]1CO,/,/,/,13.2,/,/
C[C@@H]1CN([C@@H](C)CO)C(=O)c2cc(-c3cncnc3)cnc2O[C@H]1CN(C)C(=O)Nc1ccc2c(c1)OCO2,/,/,/,17.3,/,/
CCOc1ccc(N(C)S(=O)(=O)c2cc(-c3cc(C)no3)ccc2CC)cc1,72.2*,-10.0,14.2,22.0,7.5,46.9
CCNC(=O)[C@@H]1[C@@H](CO)[C@@H]2Cn3c(ccc(-c4ccccc4)c3=O)[C@@H]2N1Cc1ccc2c(c1)OCO2,/,/,/,6.6,/,/
Cc1ccc(C2C3=C(CC(C)(C)CC3=O)N=C3c4ccccc4C(=O)C32)cc1 (stereo unspecified),57.7*,1.4,5.6,-19.7,1.2,27.9
COCCNC(=O)C[C@@H]1C[C@@H]2c3cc(NC(=O)Nc4ccc(F)cc4)ccc3O[C@@H]2[C@H](CO)O1,/,/,/,-5.7,/,/
CCc1nnc(NC(=O)c2nc(S(=O)(=O)Cc3ccccc3)ncc2Cl)s1,97.1*,-80.4,31.0,3.4,79.8*,32.9
C[C@H](CO)N1C[C@H](C)[C@H](CN(C)C(=O)Nc2ccc(C(F)(F)F)cc2)OCCCC[C@H](C)Oc2ccc(NC(=O)CCC(F)(F)F)cc2C1=O,/,/,/,64.9*,/,/
CCN1CCN(Cc2ccc(NC(=O)c3cc(NC(=O)c4ccno4)cc(OC)c3)cc2C(F)(F)F)CC1,7.2,1.7,1.0,7.7,-4.4,-10.3
Cc1ccc(CS(=O)(=O)c2ncc(Cl)c(C(=O)Nc3nnc(C(C)C)s3)n2)cc1,99.8*,-79.7,39.0,-26.6,79.2*,60.4*
O=C(Nc1ccc(Oc2ccc(Cl)cc2)c(Cl)c1)c1cc(I)cc(I)c1O,57.0*,-2.7,-2.5,5.3,4.8,72.1*
CCC(=O)N1C[C@H](C)[C@@H](OC)CN(C)C(=O)c2cc(NC(=O)NC(C)C)ccc2OC[C@@H]1C,/,/,/,-4.3,/,/
c1ccc(-c2c[n+]3c(n2-c2ccccc2)CCC3)cc1,9.8,-18.2,10.6,-0.1,16.8,-8.7
CCOc1cc(NC(=O)CCl)c(OCC)cc1NC(=O)CCl,43.7,-75.1,-16.9,14.3,75.7*,7.8
O=C(Nc1ccccc1)NN(C(=O)CCl)c1ccccc1,69.3*,-87.1,47.4*,13.8,87.3*,-4.1
CO[C@@H]1CN(C)C(=O)c2ccc(NC(=O)C3CCC3)cc2OC[C@@H](C)N(C(=O)CN(C)C)C[C@H]1C,/,/,/,2.3,/,/
C[C@@H]1CN([C@H](C)CO)C(=O)c2cc(-c3ccccc3)cnc2O[C@@H]1CN(C)C(=O)Nc1ccccc1F,/,/,/,-4.8,/,/
Cc1ccc(-c2csc3ncn(/N=C/N(C)C)c(=O)c23)o1,98.5*,-11.4,4.2,/,10.9,9.7
